Bioassay records deposited in PubChem BioAssay by Broad Institute.
aSyn 5UTR act: Activators via SNCA 5'UTR binding, MLPCN; activity score, % (tested at 7.5 µM), hits read low; 300,000 compounds, 7.1% hits; alpha-synuclein 5'UTR reporter, activators screen; in the data active = activity score below about -60%
* marks the source's active call; other numbers are inactive results. A selection follows.

SMILES | aSyn 5UTR act
Cc1cc(NC(=O)/C=C/c2ccc(Br)cc2)no1 | -74.0*
O=C(CCn1nnc2ccccc21)N1CCN(c2ccccc2)CC1 | -118.9*
O=[N+]([O-])c1cccc2ccc(/C=C/c3ccc(Cl)cc3)nc12 | -149.3*
Cn1nc(OC(=O)Nc2ccccc2)cc1C(F)(F)F | -122.5*
COc1cccc(-c2noc(-c3ccc(Cl)nc3)n2)c1 | -182.1*
O=C(Nc1ccc2c(c1)OCO2)c1ccc(Br)o1 | -255.7*
O=C(NCCSC1CCCCC1)c1ccccc1 | -66.9*
CSc1ccc(-c2cc(=O)c3ccccc3o2)cc1 | -328.1*
O=C(CCCN1C(=O)S/C(=C\C=C\c2ccccc2)C1=O)Nc1ccc(O)cc1 | -125.8*
O=S(=O)(c1ccc(Cl)c(Cl)c1)c1snnc1-c1ccccc1 | 118.1
O=C(Nc1cccc(Cn2cccn2)c1)c1cc2c(s1)CCCC2 | -138.8*
Cc1nc2cc(-c3ccccc3)ccc2o1 | -67.4*
COc1cc2c(cc1NC(=O)COC(=O)C1CC(=O)N(Cc3ccco3)C1)oc1ccccc12 (stereo not drawn) | -145.4*
O=C(Nc1cc2c(cc1Cl)OCCO2)c1ccco1 | -162.7*
Cn1cc(/C=C/c2cc[n+](C)cc2)c2cc(Cl)ccc21 | 63.8
COc1ccc(NC(=O)Cn2nnc(-c3ccccc3NS(=O)(=O)c3ccc(OC)cc3)n2)cc1 | 106.5
COc1ccc(NC(=O)CSc2nccn2Cc2ccco2)cc1 | -96.0*
O=C(O)c1cccc(N/N=C/C2=C(Cl)c3cc(Cl)ccc3SC2)c1 | -102.5*
O=C(Nc1ccc(OC(F)(F)F)cc1)Nc1cccnc1 | -110.3*
CCCCOC(=O)Nc1ccc(C(N)=O)cc1 | -94.1*
COc1ccc(NC(C)C(=O)N/N=C/c2ccccc2OCc2ccc(Br)cc2)cc1 (stereo not drawn) | -77.3*
CCOc1ccc2c(c1)nc(SCC(=O)c1cccs1)n2C | -66.7*
CCOC(=O)c1csc(NC(=O)c2cc(=O)c3ccccc3o2)n1 | -68.5*
C=CCOc1ccc2c(OC)c3ccoc3nc2c1OC | -81.1*
O=C(c1cnn2c1NC(c1ccco1)CC2C(F)(F)F)N1CCN(c2cccc(Cl)c2)CC1 (stereo not drawn) | -70.7*
SMILES | aSyn 5UTR act
Cc1ccccc1-c1nc(-c2ccc(NC(=O)c3cccs3)cc2)no1 | -187.0*
c1ccc(Oc2cc(-c3ccccc3)ncn2)cc1 | -123.9*
Cc1cccc(NC(=O)Cn2c(/C=C/c3ccccc3)nc3ccccc32)c1 | -123.3*
CCc1nnc(NC(=O)/C=C/c2cccs2)s1 | -160.3*
O=C(N/N=C/C(Cl)=C\c1ccccc1)c1ccco1 | -223.8*
O=C(COc1ccc2ccccc2c1)NC1CC1 | -127.7*
O=C(Nc1ccc(Cl)c([N+](=O)[O-])c1)c1ccc2c(c1)OCCO2 | -133.0*
COc1ccc(C(=O)CCc2ccccc2)c(O)c1 | -107.1*
O=C(Nc1ccc2c(c1)OCO2)C1CCCCC1 | -91.8*
c1ccc(Cn2cc(CSc3ccccc3)nn2)cc1 | -137.1*
Cc1cccc(Cn2cc(SCC(=O)Nc3nccs3)c3ccccc32)c1 | -156.1*
CCOC(=O)C1CCN(C(=O)c2cc3c(ccc4ccccc43)o2)CC1 | -115.2*
CC(C)(C)C(=O)N1CCN(c2ccc([N+](=O)[O-])cc2Cl)CC1 | -64.4*
COc1cccc(/C=N/NC(=O)CCn2nnc3ccccc32)c1 | -119.8*
COc1ccc(-c2cn3cc(C)ccc3n2)cc1F | 77.5
Cc1ccc(OCCOc2cccc(Br)c2)c([N+](=O)[O-])n1 | -189.9*
CC(=O)NC(c1ccccc1)c1nc2ccccc2[nH]1 (stereo not drawn) | -64.5*
CCOc1ccc(-c2nc(-c3ccccc3)no2)cc1OCC | -137.1*
CCOc1cc(CNc2ccc3c(c2)OCCO3)cc(Br)c1OC | 95.4
COc1ccc(-c2nc3ccc([N+](=O)[O-])cc3[nH]2)cc1 | -63.4*
CCOc1ccc(CNc2ccc3c(c2)ncn3C(C)(C)C)cc1 | -84.4*
O=C(N/N=C\c1cc(Br)cs1)C1COc2ccccc2O1 (stereo not drawn) | -126.5*
CN(C)c1ccc(C(=O)c2ccc(O)cc2O)cc1 | -114.1*
Nc1c(-c2ccccc2)cnn1-c1cccc([N+](=O)[O-])c1 | -92.2*
O=C(Nc1nc2c(F)cc(F)cc2s1)c1ccccn1 | 73.1
SMILES | aSyn 5UTR act
CCOC(=O)Cc1cc(-c2ccc(F)cc2)nc2ccc3ccccc3c12 | -63.2*
COc1ccc(C(=O)O/N=C(\N)c2ccc(OC)c(OC)c2)c(OC)c1 | -95.6*
Cc1ccc(-n2ncc3c(N4CCCC(C)C4)ncnc32)c(C)c1 (stereo not drawn) | -124.8*
O=C(Nc1ccc2c(c1)oc1ccccc12)c1cccnc1 | -190.2*
CCc1ccc(NC(=O)CSc2nncn2-c2cccnc2)cc1 | -119.2*
Nc1nc2ccccc2n1/N=C/c1ccc(-c2ccccc2)o1 | -190.8*
Cc1ccn2cc(-c3ccc(NC(=O)c4ccco4)cc3)nc2c1 | -94.8*
O=C(NCCc1ccc(F)cc1)NC12CC3CC(CC(C3)C1)C2 | -116.7*
CC(C)c1ccc(NC(=O)COc2ccccn2)cc1 | -130.2*
CN(Cc1ccccc1)S(=O)(=O)c1ccc(C(=O)Nc2nnc(C3CC3)o2)cc1 | 60.1
